Data from PubChem BioAssay (NCATS).
Inconclusive results are not listed. Entries that show only a call come without a potency. Values without a mark were called inactive. Activity calls are given as the source filed them. Unless noted, calls follow the shape of the dose curve; as a rule, active = well fitted curve in the direction sought with a large enough effect; inconclusive = small, poorly fitted or top-dose-only effect, or another doubt; inactive = no such curve, though single readings can be large; an effect the other way counts as inactive or inconclusive.

Columns and labels:
[1] = molecular target: Aldehyde dehydrogenase, mitochondrial (Homo sapiens) (UniProt P05091); assay: qHTS for Inhibitors of the Aldehyde Dehydrogenase Family (ALDH2) Validation screens (AID 2061302; active = well fitted inhibition curve with a large enough effect; title and protocol of this record describe different tests)
[2] = BET inhibitor-based combinations targeting novel dependencies in MECOM-rearranged (r) AML: SET-2 cell line (AID 2202231); details: SET-2 AML cells viability, CellTiter-Glo luminescence, 48 h; viability: active compounds read low, concentration not given here; also: nearly all actives have a fitted effect of over 35% in size; also: potency is read from the fitted curve at half-maximal effect
How it was run: (§1)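 Cells were plated at 500 per well and exposed to an 11-point dose series of each drug for 48 hr. Viability was measured by CellTiter-Glo luminescence, normalized to DMSO and empty-well controls, and summarized as AUC and per-cell-line Z-AUC.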

[3] = BET inhibitor-based combinations targeting novel dependencies in MECOM-rearranged (r) AML: MV-4-11 cell line (AID 2202233); also: nearly all actives have a fitted effect of over 45% in size; also: potency is read from the fitted curve at half-maximal effect
How it was run: (§2)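 Activity is given as area under the curve and as Z-AUC, mean-centred within each cell line. It comes from 11-point dose curves normalized to DMSO and empty wells. CellTiter-Glo luminescence was read after 48 hr drug exposure of 500 cells/well.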

[4] = BET inhibitor-based combinations targeting novel dependencies in MECOM-rearranged (r) AML: HNT-34 cell line (AID 2202234); also: nearly all actives have a fitted effect of over 35% in size; also: potency is read from the fitted curve at half-maximal effect
How it was run: as §2

[5] = BET inhibitor-based combinations targeting novel dependencies in MECOM-rearranged (r) AML: UCSD-AML1 cell line (AID 2202235); also: nearly all actives have a fitted effect of over 40% in size; also: potency is read from the fitted curve at half-maximal effect
How it was run: as §2

[6] = BET inhibitor-based combinations targeting novel dependencies in MECOM-rearranged (r) AML: AML-191 cell line (AID 2202236; also: nearly all actives have a fitted effect of over 35% in size; also: potency is read from the fitted curve at half-maximal effect)
How it was run: as §1

[7] = BET inhibitor-based combinations targeting novel dependencies in MECOM-rearranged (r) AML: AML-194 cell line (AID 2202237; also: nearly all actives have a fitted effect of over 40% in size; also: potency is read from the fitted curve at half-maximal effect)
How it was run: as §1

[8] = molecular target: Retinaldehyde dehydrogenase 3 (Homo sapiens) (UniProt P47895); assay: qHTS for Inhibitors of the Aldehyde Dehydrogenase Family (ALDH1A3) Validation screen (AID 2061312); also: nearly all actives have a fitted effect of over 45% in size
[9] = BET inhibitor-based combinations targeting novel dependencies in MECOM-rearranged (r) AML: OCI-AML3 cell line (AID 2202232); details: Potency: OCI-AML3 viability; also: nearly all actives have a fitted effect of over 35% in size; also: potency is read from the fitted curve at half-maximal effect
How it was run: as §1

[10] = molecular target: Aldehyde dehydrogenase, mitochondrial (Homo sapiens) (UniProt P05091); assay: qHTS for Inhibitors of the Aldehyde Dehydrogenase Family (ALDH2) Confirmatory screens (AID 2061303; active = well fitted inhibition curve with a large enough effect; title and protocol of this record describe different tests; also: nearly all actives have a fitted effect of over 45% in size)

In the case of `CC(=O)[C@]1(O)Cc2c(O)c3c(c(O)c2[C@@H](O[C@H]2C[C@H](N)[C@H](O)[C@H](C)O2)C1)C(=O)c1ccccc1C3=O`, the Potency [1] is reported as “inactive”, the Potency [2] is reported as 468 nM (active) and the Potency [3] is reported as 66.1 nM (active). The Potency [4] was 186 nM (active), the Potency [5] was 148 nM (active) and the Potency [6] was 186 nM (active). For the same compound, the Potency [7] was 235 nM (active).

With `N[C@@H]1CONC1=O` the Potency [1] was “inactive”, the Potency [8] was “inactive” and the viability [2] was 117%. For the same compound, the Potency [9] was “inactive”, the Potency [3] was “inactive” and the Potency [4] was “inactive”. The Potency [5] was “inactive”, the Potency [6] was “inactive” and the Potency [7] was “inactive”.

For `OCCN(CCO)c1nc(N2CCCCC2)c2nc(N(CCO)CCO)nc(N3CCCCC3)c2n1`, the Potency [1] was “inactive”, the Potency [8] was “inactive” and the Potency [5] was “inactive”. The Potency [7] was “inactive”.

For `C[C@@H]1C(=O)NC2=Nc3cccc(Cl)c3CN21`, the Potency [1] was “inactive” and the Potency [8] was “inactive”.

With `O=C1c2ccccc2-c2n[nH]c3cccc1c23` the Potency [1] was “inactive”, the Potency [8] was “inactive” and the Potency [3] was 3320 nM (active). For the same compound, the Potency [4] was 13200 nM (active).

With `N[C@@H](Cc1ccc(O)c(O)c1)C(=O)O` the Potency [1] was “inactive”, the viability [2] was 105% and the Potency [9] was “inactive”. For the same compound, the Potency [3] was “inactive”, the Potency [4] was “inactive” and the Potency [7] was “inactive”.

With `O=c1c(-c2ccc(O)cc2)coc2cc(O[C@@H]3O[C@H](CO)[C@@H](O)[C@H](O)[C@H]3O)ccc12` the Potency [1] was “inactive”, the viability [2] was 119% and the Potency [3] was 20900 nM (active). For the same compound, the Potency [4] was “inactive”.

In the case of `Cn1c(=O)c2[nH]cnc2n(C)c1=O`, the Potency [1] is reported as “inactive”, the Potency [8] is reported as “inactive” and the viability [2] is reported as 117%. The Potency [9] was “inactive”, the Potency [3] was “inactive” and the Potency [4] was “inactive”. For the same compound, the Potency [5] was “inactive” and the Potency [7] was “inactive”.

In the case of `NCCCC(N)(C(=O)O)C(F)F` (stereo not given), the Potency [1] is reported as “inactive”, the viability [2] is reported as 102% and the Potency [9] is reported as “inactive”. The Potency [3] was “inactive”, the Potency [4] was “inactive” and the Potency [5] was “inactive”. For the same compound, the Potency [6] was “inactive” and the Potency [7] was “inactive”.

For `Cc1ccc(S(=O)(=O)Nc2ccc3c(c2)CN(Cc2ccccc2)C(=O)CO3)cc1`, the Potency [10] was “inactive”.

With `CC(=O)OCC(CCn1cnc2cnc(N)nc21)COC(C)=O` the Potency [1] was “inactive”, the Potency [8] was “inactive” and the viability [2] was 121%. For the same compound, the Potency [9] was “inactive”, the Potency [3] was “inactive” and the Potency [4] was “inactive”. The Potency [5] was “inactive”, the Potency [6] was “inactive” and the Potency [7] was “inactive”.

In the case of `CN1C2CCC1CC(OC(=O)C(CO)c1ccccc1)C2` (stereo not given), the Potency [1] is reported as “inactive”, the Potency [8] is reported as “inactive” and the viability [2] is reported as 89.7%. The Potency [4] was “inactive”, the Potency [5] was “inactive” and the Potency [6] was “inactive”. The Potency [7] was “inactive”.

For `CCC1(C)CC(=O)NC1=O` (stereo not given), the Potency [1] was “inactive”, the Potency [8] was “inactive” and the Potency [3] was “inactive”. The Potency [4] was “inactive”, the Potency [5] was “inactive” and the Potency [6] was “inactive”. For the same compound, the Potency [7] was “inactive”.

In the case of `CC(N)=O`, the Potency [1] is reported as “inactive” and the Potency [8] is reported as “inactive”.

For `Nc1nc(OCC2CCCCC2)c2[nH]cnc2n1`, the Potency [1] was “inactive” and the Potency [8] was “inactive”.

In the case of `N[C@@H](Cc1c[nH]c2ccc(O)cc12)C(=O)O`, the Potency [1] is reported as “inactive”, the Potency [8] is reported as “inactive” and the viability [2] is reported as 98.1%. The Potency [9] was “inactive”, the Potency [3] was “inactive” and the Potency [5] was “inactive”. For the same compound, the Potency [6] was “inactive”.

In the case of `COc1cc2c(cc1OC)C1CC(=O)C(CC(C)C)CN1CC2` (stereo not given), the Potency [1] is reported as “inactive”, the Potency [8] is reported as “inactive” and the viability [2] is reported as 109%. The Potency [9] was “inactive”, the Potency [4] was “inactive” and the Potency [5] was “inactive”. The Potency [6] was “inactive” and the Potency [7] was “inactive”.

In the case of `C[C@]12CCC(=O)C=C1CC[C@@H]1[C@@H]2[C@@H](O)C[C@@]2(C)[C@H]1CC[C@]2(O)C(=O)CO`, the Potency [1] is reported as “inactive”, the Potency [8] is reported as “inactive” and the viability [2] is reported as 113%. For the same compound, the Potency [9] was “inactive”, the Potency [3] was “inactive” and the Potency [4] was “inactive”. For the same compound, the Potency [5] was “inactive”, the Potency [6] was 417 nM (active) and the Potency [7] was “inactive”.

In the case of `NC1CONC1=O` (stereo not given), the Potency [1] is reported as “inactive” and the Potency [8] is reported as “inactive”.

With `CCc1cccc(NC(=O)CN(C)S(=O)(=O)c2ccc3c(c2)n(C)c(=O)c(=O)n3C)c1` the Potency [10] was “inactive”.

In the case of `CN[C@H]1CC[C@@H](c2ccc(Cl)c(Cl)c2)c2ccccc21`, the Potency [1] is reported as “inactive”, the Potency [8] is reported as “inactive” and the Potency [9] is reported as 13200 nM (active). For the same compound, the Potency [6] was 18600 nM (active).

In the case of `Cc1ccc(Cl)c(Nc2ccccc2C(=O)O)c1Cl`, the Potency [1] is reported as “inactive” and the Potency [8] is reported as “inactive”.

With `Cn1cnc2c1c(=O)[nH]c(=O)n2C` the Potency [1] was “inactive”, the Potency [8] was “inactive” and the viability [2] was 114%. For the same compound, the Potency [9] was “inactive”, the Potency [3] was “inactive” and the Potency [4] was “inactive”. The Potency [5] was “inactive”, the Potency [6] was “inactive” and the Potency [7] was “inactive”.

For `O=C1NC(=O)C(c2ccccc2)(c2ccccc2)N1`, the Potency [1] was “inactive” and the Potency [8] was “inactive”.

For `CC(=O)OCC(=O)[C@@]1(O)CC[C@H]2[C@@H]3CCC4=CC(=O)CC[C@]4(C)[C@H]3C(=O)C[C@@]21C`, the Potency [1] was “inactive”, the Potency [8] was “inactive” and the viability [2] was 122%. The Potency [9] was “inactive”, the Potency [3] was “inactive” and the Potency [4] was “inactive”. For the same compound, the Potency [6] was “inactive”.

In the case of `O=C(C1CCCCC1)N1CC(=O)N2CCc3ccccc3C2C1` (stereo not given), the Potency [1] is reported as “inactive”, the Potency [8] is reported as “inactive” and the viability [2] is reported as 120%. For the same compound, the Potency [9] was “inactive”, the Potency [3] was “inactive” and the Potency [4] was “inactive”. The Potency [5] was “inactive”, the Potency [6] was “inactive” and the Potency [7] was “inactive”.
